From PubChem BioAssay AID1645851 (National Center for Advancing Translational Sciences (NCATS), 2021)
Hit rate of the full screen: of about 140,000 compounds, about 1,200 (0.86%) were called active. Rule as the data show it: active = activity change below about -25%; inactive = the rest. The entries come from a sample that favours actives as a whole.

target: Inositol hexakisphosphate kinase 1 (Homo sapiens) (UniProt Q92551); experiment: Primary qHTS assay for small molecule inhibitors of Inositol hexaphosphate kinase 1 (IP6K1); settings: ADP-Glo luminescence, 2 h, stronger effect = lower value; also: series mostly up to about 58 µM
From the text: Assay Provider: Huijun Wei, M.S., Ph.D. School of Medicine, Johns Hopkins University, Baltimore, MD Inositol hexakisphosphate kinases (IP6Ks) catalyze pyrophosphorylation of inositol hexakisphosphate (IP6) into inositol 5-diphospho-1,2,3,4,6-pentakisphosphate (IP7), which is involved in numerous areas of cell physiology including glucose homeostasis, blood coagulation and neurological development. Inhibition of IP6Ks may be effective for the treatment of Type II diabetes, thrombosis, and psychiatric disorders. We performed a quantitative high throughput screen (qHTS) of 158,410 compounds for IP6K1 inhibitors using ankinase activity ADP-Glo Max assay. […] Medicinal chemistry SAR efforts in three chemical series identified potent IP6K1 inhibitors, which were further validated in an orthogonal LC-MS IP7 analysis.
PROTOCOL TABLE SEQUENCE No. (e.g., 1, 2, 3, etc.); […] (e.g., Cells, Incubation, Reagent, etc.); VALUE and DESCRIPTION. 1. Reagent, 3 uL of 1.3 mM ATP and 130 uM IP6 mixture in assay buffer was dispensed to a white, 1536-well assay plate. 2. Compound, 23 nL of compounds of the top two doses (57.5 uM and 19.1 uM final concentration) of the libraries were dispensed into the mixture using the Kalypsis pintool. 3. Reagent, 1 uL of 2.4 uM IP6K1 was dispensed to the assay plates. 4. Incubation, 2 hr incubation at room temperature. 5. Reagent, 2 uL of ADP-Glo reagent was added to the wells. 6. Incubation, 1 hr incubation at room temperature. 7. Reagent, 4 uL or ADP-Glo substate was added to the wells. 8. Incubation, 45 min incubation at room temperature. 9. Detection, luminescence signal was detected using the ViewLux microplate imager (PerkinElmer).
% is scaled to controls: 0 for no effect and ±100 for the full control effect.

Inositol hexakisphosphate kinase 1 (Homo sapiens), sequence (Q92551 whole entry, looked up): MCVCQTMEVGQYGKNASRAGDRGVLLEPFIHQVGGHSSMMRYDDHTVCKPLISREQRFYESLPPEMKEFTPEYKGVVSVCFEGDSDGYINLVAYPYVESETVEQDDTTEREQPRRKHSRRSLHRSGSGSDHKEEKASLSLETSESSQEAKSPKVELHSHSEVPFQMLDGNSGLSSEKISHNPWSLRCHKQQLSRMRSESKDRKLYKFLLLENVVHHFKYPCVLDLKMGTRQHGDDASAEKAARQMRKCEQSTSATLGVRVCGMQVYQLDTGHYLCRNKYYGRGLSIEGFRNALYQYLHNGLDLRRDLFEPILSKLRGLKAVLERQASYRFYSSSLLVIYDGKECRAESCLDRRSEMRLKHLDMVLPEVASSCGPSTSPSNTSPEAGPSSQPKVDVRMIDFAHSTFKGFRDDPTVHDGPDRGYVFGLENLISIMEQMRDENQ

SMILES	activity change
C/C=C(\C)C(O)C(C)/C=C(C)/C=C/C/C(C)=C/Cc1nc(OC)c(OC)c(O[C@@H]2O[C@@H](C)[C@H](O)[C@@H](O)[C@H]2O)c1C (stereo not given in full)	-8.45% (inactive)
NC(=O)[C@@H](CC1CC1)[C@@H](CCC(F)(F)F)C(=O)N[C@H]1N=C(c2ccccc2)c2cccc(F)c2NC1=O	10.6% (inactive)
Oc1ccc2c3c1O[C@H]1c4[nH]c5c(N=C=S)cccc5c4C[C@@]4(O)[C@@H](C2)N(CC2CC2)CC[C@]314	-97.1% (active)
CO[C@]12CC[C@@]3(C[C@@H]1[C@](C)(O)C(C)(C)C)[C@@H]1Cc4ccc(O)c5c4[C@@]3(CCN1CC1CC1)[C@H]2O5	0.147% (inactive)
C[C@@H]1C[C@@H](O)[C@]2(O)O[C@@H]3C[C@@]4(C=O)C(CC[C@@H]5C4CC[C@]4(C)[C@@H](C6=CC(=O)OC6)CC[C@]54O)C[C@H]3O[C@@H]2O1 (stereo not given in full)	17.6% (inactive)
